Compound activity as filed in PubChem.
An excerpt weighted towards active compounds, which were near 3.4% of everything screened.
Peg3 imprint – genomic imprint erasure induction; Potency, µM (titrated, usually from 60.7 µM), inactives show at the top dose activity change, positive = activation, most hits filed as activators; mouse ES Peg3-LacZ reporter, beta-gal luminescence, 40 h; 0.02% of 110,000 active
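Readout: BetaGlo luminescence (5 min, room temp) for LacZ from the normally silent maternal Peg3 allele in female Peg3LacZ-Neo ES cells. Cells 300/well, 40 h, 37C, 5% CO2. Data normalized per plate to negative controls.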
p53ts 32C kill – kills p53ts cells at the permissive temperature. AID 924. H1299-p53A138V at 32C, ATP luminescence viability, 24 h. 0.93% of 130,000 active. Potency, µM (series often up to 46.1 µM), inactives show top-dose activity change, negative = cytotoxicity, usual class: cytotoxic;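 further: 0% = DMSO and -100% = full killing by reference compound; nearly all actives have a fitted effect of over 55% in size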
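Viability by ATPlite luminescence after 24 h compound treatment (up to 46 uM) at the permissive 32C. Cells are H1299 carrying p53 A138V. Scale runs from DMSO basal to 100 uM tamoxifen as full kill; AC50 from Hill fits.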
Luciferase inh – inhibitors of firefly luciferase; purified firefly luciferase, luminescence, 8 min; Potency, µM (titrated, usually from 57.1 µM), without a hit: top-dose activity change, negative = inhibition, actives largely listed as inhibitors; 2.2% of 72,000 active; AID 411; further: on the % scale 0 is the no-effect control and ±100 the full control effect; nearly all actives have a fitted effect of over 40% in size
Target sequence (P08659 whole entry, looked up): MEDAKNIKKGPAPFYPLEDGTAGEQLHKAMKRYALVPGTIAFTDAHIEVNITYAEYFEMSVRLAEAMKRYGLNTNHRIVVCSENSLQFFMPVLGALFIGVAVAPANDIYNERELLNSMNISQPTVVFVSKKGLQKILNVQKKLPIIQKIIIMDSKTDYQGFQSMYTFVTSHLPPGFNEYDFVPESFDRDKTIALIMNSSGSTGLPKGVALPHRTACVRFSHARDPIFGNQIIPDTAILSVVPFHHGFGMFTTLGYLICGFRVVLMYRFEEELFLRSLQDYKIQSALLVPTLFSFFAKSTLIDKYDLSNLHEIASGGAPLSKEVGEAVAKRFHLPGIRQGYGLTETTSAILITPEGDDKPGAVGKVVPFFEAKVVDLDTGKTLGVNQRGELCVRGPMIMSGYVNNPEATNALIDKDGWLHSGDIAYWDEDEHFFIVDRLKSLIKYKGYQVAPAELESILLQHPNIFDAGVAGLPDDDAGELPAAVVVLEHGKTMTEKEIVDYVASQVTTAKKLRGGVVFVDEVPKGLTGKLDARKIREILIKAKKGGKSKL
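Titration-based qHTS; buffer 50 mM imidazole pH 7.2, 50 mM KCl, 7 mM MgCl2, 10 uM ATP, 0.01% Tween 20, 0.05% BSA; luciferase/luciferin detector mix added after compound; 8 min, ambient; luminescence.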
Tau filament bind – binds recombinant human tau filaments | recombinant tau filaments, thioflavin S fluorescence, 15 h; filaments grown with octadecylsulfate alongside compound | P10636 | Potency, µM (series often up to 57.1 µM), for inactives: top-dose activity change, negative = inhibition | 2% of 71,000 active | AID 596;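 further: on the % scale 0 is the no-effect control and ±100 the full control effect; actives lower thioflavin S fluorescence by blocking filaments or displacing dye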
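Thioflavine S fluorescence (ex 450, em 510 nm) reports filaments formed from 1 uM human tau plus 30 uM ODS over 15 h at 37 C (10 mM HEPES pH 7.4, 100 mM NaCl, 5 mM DTT); compounds displacing dye or blocking filaments lower signal.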
p53ts 39C kill – kills p53ts cells at the nonpermissive temperature; H1299-p53A138V viability at 39C, ATP luminescence, 24 h; Potency, µM (doses to about 46.1 µM), for the others: top-dose activity change, negative = cell killing, hits mostly cytotoxic; AID 902; 1.5% of 130,000 active; further: on the % scale 0 is the no-effect control and ±100 the full control effect; nearly all actives have a fitted effect of over 55% in size
* marks the source's active call; other numbers are inactive results; ? = inconclusive; · = no result shown; [ ] = remark or other dose. The call rests on the fitted dose curve; in most records, active means well fitted curve in the direction sought with a large enough effect; inconclusive means small, poorly fitted or top-dose-only effect, or another doubt; inactive means no such curve, though single readings can be large; an effect the other way counts as inactive or inconclusive. Potency means the concentration at half of the fitted maximal effect.

SMILES | Peg3 imprint | p53ts 32C kill | Luciferase inh | Tau filament bind | p53ts 39C kill
COc1ccc(NC(=O)c2oc3ccc4c(c3c2C)C(=O)CC(C)(C)O4)cc1OC | ? | 10µM* | · | · | 4µM*
CCOc1ccc(NC(=O)Cn2c(=O)n(-c3ccccc3)c(=O)c3ccc(C(=O)NCc4ccc5c(c4)OCO5)cc32)cc1 | -5%[10.9 µM] | ? | · | · | 13µM*
O=C(/C=C/c1ccccc1)c1cccs1 | -29% | 32µM* | · | · | -81%
COc1cccc2cc(-c3cn4cccc(C)c4n3)c(=O)oc12 | 3% | -10% | -7% | -6% | -5%
CCCN1C/C(=C/c2ccc3c(c2)OCO3)C(=O)/C(=C/c2ccc3c(c2)OCO3)C1 | · | · | · | · | 22%
CC#C[C@]1(O)CC[C@H]2[C@@H]3CCC4=CC(=O)CCC4=C3[C@H](c3ccc(N(C)C)cc3)C[C@@]21C | -4% | 18% | 0% | 32µM* | 72%
COc1ccc(CNc2ncnc3ccc(-c4ccc(N(C)C)cc4)cc23)c(OC)c1 | -19% | 6% | 1%[2.29 µM] | 2.5µM* | 8%
Cc1cc(=O)n2nc(N(C)CC(=O)NCc3cccc(Br)c3)sc2n1 | 3%[10.9 µM] | 2% | · | · | 12%
CCOC(=O)c1c(C)[nH]c(CCC(=O)Nc2ccc(C)c(F)c2)c1C | -1%[10.9 µM] | 3% | · | · | -15%
COCCNC(=O)CSc1nc(-c2ccc(C)cc2)nc2c1c(=O)n(C)c(=O)n2C | -8%[10.9 µM] | 15% | · | · | 6%
COc1ccc(C(=O)Nc2cccc(OC)c2)cc1 | -92% | 10µM* | 7.9µM* | 3% | 13µM*
Cc1cc(/C=N/n2cnnc2)c(C)n1-c1ccc(OCc2ccccc2F)cc1 | -22% | ? | 2% | 7%[11.4 µM] | 2%
CN(C)c1ncc2nc(-c3ccc(Cl)cc3)c(=O)n(Cc3cccs3)c2n1 | -4% | -4% | 0%[11.4 µM] | 140% | -12%
O=c1n(CC2CO2)c(=O)n(CC2CO2)c(=O)n1CC1CO1 (configuration not stated) | -23% | -6%[1.84 µM] | · | 4% | 16µM*
Cc1c(C)c2cc3c(c(C)c2oc1=O)OCN(CCc1ccccc1)C3 | 7%[10.9 µM] | 3% | · | · | -9%
CCc1ccc(NC(=O)CSc2nc3n[nH]c(C)c3c(=N)n2-c2ccccc2C)cc1 | -10%[10.9 µM] | -11% | · | · | 10µM*
CCOC(=O)CC(NS(=O)(=O)c1ccc2[nH]c3c(c2c1)CCCC3)c1ccccc1Cl (configuration not stated) | -14%[10.9 µM] | 32% | · | · | 13µM*
Cc1cccc(C(=O)N2CCc3cc(CNC(=O)c4ccco4)ccc32)c1 | 5%[10.9 µM] | 7% | · | · | -14%
CCCCc1ccc(C2C(C#N)=C(N)SC(N)=C2C#N)s1 | -1% | 25% | 1% | 0.32µM* | 30%
CCOC(=O)CSc1nc(-c2ccncc2)ccc1C#N | · | · | 7.9µM* | · | ·
COc1ccc(Nc2nc(-c3cccc(Cl)c3)c3c(n2)-c2ccccc2OC3)cc1 | -15%[10.9 µM] | 8% | · | · | -3%
Cn1cccc1C(=O)OCC(=O)Nc1cc(C(C)(C)C)nn1-c1ccccc1 | -22% | 8% | 2% | -10% | 1%
O=C(Nc1ccccc1N1CCCC1)c1ccc(Br)o1 | -9% | 0% | 0% | -18% | -6%
COc1ccc(C(=O)Nc2ccc(OC)c(OC)c2)cc1 | -54% | ? | 25µM* | 4% | ?
CCOC(=O)CSc1nc2c(c(-c3ccc(C)o3)c1C#N)CCCC2 | -13% | 17% | 1% | 56% | -7%
COc1ccc(-c2coc3ccc(O[C@@H]4O[C@@H](COC(C)=O)[C@@H](OC(C)=O)[C@@H](OC(C)=O)[C@H]4OC(C)=O)c(OC(C)=O)c3c2=O)cc1 | · | · | 1%[11.4 µM] | ? | ·
C[C@@H]1O[C@@H](O)[C@@H](O)[C@H](O)[C@H]1O | -6%[10.9 µM] | -3%[9.22 µM] | 1%[11.4 µM] | 8%[11.4 µM] | -8%[9.22 µM]
CC(=O)c1c(C)nc(-c2ccc(Cl)cc2)nc1N=CN(C)C | ? | -29% | -5% | 25µM* | -3%
